Data reported in PubChem BioAssay (NCI).
About 83,000 compounds went through this panel and 20% of them were active in at least one assay; those are over-represented in the sample as a whole.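 Percent growth is the endpoint: 0 to 100 indicates growth inhibition (40 means 60% inhibition), 0 means no net growth, and negative values indicate cell death.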 Active and inactive are the calls of the source. The calls were made as follows: active = growth percent below 10; inactive = the rest.

Assays:
Assay in all cases: NCI-60 one-dose screen, 48 h (100 = growth as untreated, 0 = no growth, -100 = all killed)
Details in all cases: 10 µM
T-47D breast = test system: T-47D breast
BT-549 breast = test system: BT-549 breast
MDA-MB-435 melanoma = test system: MDA-MB-435 melanoma
SW-620 colon = test system: SW-620 colon
MCF7 breast = test system: MCF7 breast
HCT-116 colon = test system: HCT-116 colon
HCC-2998 colon = test system: HCC-2998 colon
KM12 colon = test system: KM12 colon

Measured: growth

CC(=O)O[C@H]1CC[C@@]2(C)[C@@H](CC[C@@H]3[C@@H]2CC[C@]2(C)C=C(C=O)C[C@@H]32)C1
active: MCF7 breast 7.05% | HCT-116 colon -19.3%
inactive: T-47D breast 33.6% | BT-549 breast 68.5% | MDA-MB-435 melanoma 57.8% | SW-620 colon 30.1% | HCC-2998 colon 92.5% | KM12 colon 107%

Cc1ccc(/C=C2\CN(Cc3cn(CCNc4ccnc5cc(Cl)ccc45)nn3)C/C(=C\c3ccc(C)cc3)C2=O)cc1
active: T-47D breast -12.3% | BT-549 breast -71% | MDA-MB-435 melanoma -67.3% | SW-620 colon -63.6% | MCF7 breast -38.3% | HCT-116 colon -53.5% | HCC-2998 colon -91% | KM12 colon -93.8%

CCOC(=O)Nc1ccc2c(c1)C(=O)N(CC)c1ccccc1O2
active: MDA-MB-435 melanoma -17.1% | HCT-116 colon 9.54%
inactive: T-47D breast 73.4% | BT-549 breast 26.2% | SW-620 colon 32.7% | MCF7 breast 14.2% | HCC-2998 colon 18.2% | KM12 colon 14.7%

CCNC1(NC#N)CCCCC1
inactive: T-47D breast 104% | BT-549 breast 110% | MDA-MB-435 melanoma 97.7% | SW-620 colon 104% | MCF7 breast 104% | HCT-116 colon 103% | HCC-2998 colon 96.2% | KM12 colon 105%

CCOc1ccc2c(c1)CC[C@@H]1[C@@H]2CC[C@]2(C)[C@@H](O)[C@@H](O)C[C@@H]12
inactive: T-47D breast 93.8% | BT-549 breast 119% | MDA-MB-435 melanoma 90.2% | SW-620 colon 95.9% | MCF7 breast 111% | HCT-116 colon 104% | HCC-2998 colon 108% | KM12 colon 106%

CC(C)c1[nH]nc2c(NCc3ccc(-c4ccccn4)cc3)nc(SCCN)nc12
active: T-47D breast -15.6% | BT-549 breast -32% | MDA-MB-435 melanoma -39.6% | SW-620 colon 5.99% | MCF7 breast 1.59% | HCT-116 colon 5.28% | HCC-2998 colon -22.9% | KM12 colon 5.47%

CC1=CSC2=NC(c3ccc(Cl)c(Cl)c3)=CC(c3ccc(Cl)cc3)N12 (stereo unspecified)
active: BT-549 breast 7.99% | HCT-116 colon 3.71%
inactive: T-47D breast 21.3% | MDA-MB-435 melanoma 10.4% | SW-620 colon 26.4% | MCF7 breast 54.3% | HCC-2998 colon 100% | KM12 colon 56.8%

Nc1nc2c(ncn2C2OC3COP(=O)(O)OC4C(COP(=O)(O)OC2C3O)OC(n2cnc3c(N)ncnc32)C4O)c(=O)[nH]1 (stereo unspecified)
inactive: T-47D breast 84.4% | BT-549 breast 90% | MDA-MB-435 melanoma 105% | SW-620 colon 107% | MCF7 breast 109% | HCT-116 colon 94% | HCC-2998 colon 99.3% | KM12 colon 104%

CC(C)/C(=N/O)c1ccccc1
inactive: T-47D breast 114% | BT-549 breast 111% | MDA-MB-435 melanoma 107% | SW-620 colon 114% | MCF7 breast 107% | HCT-116 colon 109% | HCC-2998 colon 106% | KM12 colon 117%

COc1cc(Cl)cc(-c2nn(-c3cccc(NC(=O)Nc4cccc(C(F)(F)F)c4)c3)cc2-c2ccncc2)c1
inactive: BT-549 breast 12.9% | SW-620 colon 11.2% | HCC-2998 colon 19%
active: T-47D breast -0.45% | MDA-MB-435 melanoma -20.9% | MCF7 breast 0.3% | HCT-116 colon 5.07% | KM12 colon 9.81%

CCCCOCC(=O)NC(NP(=O)(N(C)C)N(C)C)C(Cl)(Cl)Cl (stereo unspecified)
inactive: BT-549 breast 117% | MDA-MB-435 melanoma 102% | SW-620 colon 108% | MCF7 breast 103% | HCT-116 colon 96.6% | HCC-2998 colon 103% | KM12 colon 133%
active: T-47D breast 7.73%

COc1cc(OC)cc(N2CCN(C(=O)Nc3nc4cc(F)ccc4nc3OC)CC2)c1
inactive: T-47D breast 70.4% | BT-549 breast 24.4% | SW-620 colon 22% | MCF7 breast 23.4% | HCC-2998 colon 21.4% | KM12 colon 13.7%
active: MDA-MB-435 melanoma -31.9% | HCT-116 colon 0.21%

c1ccc(CC(NCCNC(Cc2ccccc2)c2ccccc2)c2ccccc2)cc1 (stereo unspecified)
active: SW-620 colon 5.83% | MCF7 breast -7.95% | HCT-116 colon -25.3% | HCC-2998 colon 3.25%
inactive: T-47D breast 13.9% | BT-549 breast 56.6% | MDA-MB-435 melanoma 38% | KM12 colon 16.3%

O=C(O)c1ccccc1C(=O)c1cccc2c(F)cccc12
inactive: T-47D breast 94.5% | BT-549 breast 103% | MDA-MB-435 melanoma 112% | SW-620 colon 106% | MCF7 breast 93.5% | HCT-116 colon 103% | HCC-2998 colon 105% | KM12 colon 111%

C=CCN1C(=O)/C(=C\c2ccc3c(c2)CCC3)SC1=S
inactive: T-47D breast 91.5% | BT-549 breast 93.5% | MDA-MB-435 melanoma 109% | SW-620 colon 104% | MCF7 breast 103% | HCT-116 colon 99.8% | HCC-2998 colon 106% | KM12 colon 104%

CN(C)c1ccc2c(c1)OC(N)=C(C#N)C2c1ccc2c(c1)CCCN2C (stereo unspecified)
active: MDA-MB-435 melanoma -5.69% | HCT-116 colon 7.88%
inactive: T-47D breast 44.5% | BT-549 breast 49.4% | SW-620 colon 35% | MCF7 breast 18.1% | HCC-2998 colon 26.7% | KM12 colon 23.1%

CC(=O)c1c(O)cc2c3c1OC(C)(C)C1CCC(C)(CC31)O2 (stereo unspecified)
inactive: T-47D breast 66.4% | BT-549 breast 90.8% | MDA-MB-435 melanoma 104% | SW-620 colon 107% | MCF7 breast 119% | HCT-116 colon 86.8% | HCC-2998 colon 115% | KM12 colon 94.8%

COc1ccc(/C=C2\CCC3C(CCCC34OCCO4)C2=O)cc1 (stereo unspecified)
inactive: T-47D breast 75.4% | BT-549 breast 88.4% | MDA-MB-435 melanoma 29.9% | SW-620 colon 75.6% | MCF7 breast 70.6% | HCT-116 colon 92.4% | HCC-2998 colon 92.4% | KM12 colon 67.7%

O=[N+]([O-])c1ccc(Br)o1
inactive: T-47D breast 91.3% | BT-549 breast 97% | MDA-MB-435 melanoma 109% | SW-620 colon 109% | MCF7 breast 95.7% | HCT-116 colon 101% | HCC-2998 colon 95% | KM12 colon 99.1%

COc1ccc(C2C=C(c3ccc(Cl)cc3)N=C3SC=CN32)c(Br)c1 (stereo unspecified)
inactive: T-47D breast 71.8% | BT-549 breast 96.7% | MDA-MB-435 melanoma 69.2% | SW-620 colon 91.3% | MCF7 breast 75.3% | HCT-116 colon 54% | HCC-2998 colon 86.9% | KM12 colon 62.3%

O=C(Nc1cccc(Cl)c1)Nc1cc2ncncc2cc1OCc1cccc(F)c1
inactive: BT-549 breast 44.8% | SW-620 colon 23.9% | HCC-2998 colon 35.7%
active: T-47D breast -5.19% | MDA-MB-435 melanoma 0.458% | MCF7 breast 6.04% | HCT-116 colon 8.63% | KM12 colon 9.08%

O=c1ccc2nc(-c3ccccc3)nn(-c3ccccc3)c-2c1
inactive: BT-549 breast 90.2% | MDA-MB-435 melanoma 24.7% | HCC-2998 colon 100% | KM12 colon 63.1%
active: T-47D breast -36.5% | SW-620 colon -80.5% | MCF7 breast -66.7% | HCT-116 colon -90.7%

Cc1nc2ccc(-n3c(-c4ccc(Cl)cc4)nc4ccccc4c3=O)cc2n1Cc1ccccc1
inactive: T-47D breast 78.8% | BT-549 breast 83.3% | MDA-MB-435 melanoma 97.2% | SW-620 colon 93.7% | MCF7 breast 85% | HCT-116 colon 93% | HCC-2998 colon 107% | KM12 colon 97.8%

COc1ccc(Nc2ccnc(N3CCN(c4ccnc5cc(Cl)ccc45)CC3)n2)cc1
inactive: HCC-2998 colon 15.8%
active: T-47D breast -7.73% | BT-549 breast -11.5% | MDA-MB-435 melanoma -4.38% | SW-620 colon 7.57% | MCF7 breast 2.5% | HCT-116 colon 0.434% | KM12 colon 2.49%

Cc1ccc(-c2cc(-c3cccc(Nc4ccnc5cc(Cl)ccc45)c3)nc3nc(N)[nH]c(=O)c23)cc1
inactive: T-47D breast 35% | BT-549 breast 86.4% | MDA-MB-435 melanoma 99.8% | SW-620 colon 95.8% | MCF7 breast 72.5% | HCT-116 colon 91.3% | HCC-2998 colon 91.5% | KM12 colon 70.5%

O=C/C=C/c1ccc([N+](=O)[O-])cc1Cl
inactive: T-47D breast 86.4% | BT-549 breast 106% | MDA-MB-435 melanoma 95.9% | SW-620 colon 90% | MCF7 breast 62.8% | HCC-2998 colon 111% | KM12 colon 95.6%
active: HCT-116 colon 2.9%

CCOc1ccc(-n2cc(-c3ccc(N(C)C)cc3)[n+]3c2CCCCC3)cc1
inactive: MDA-MB-435 melanoma 15.1% | SW-620 colon 19.1% | HCC-2998 colon 21.3% | KM12 colon 14.3%
active: T-47D breast 0.571% | BT-549 breast -1.7% | MCF7 breast 5.05% | HCT-116 colon 0.582%
